Results filed as inconclusive are left out. Where a call stands in place of a potency, no number is given. Active and inactive are the calls of the source. Calls follow the shape of the dose curve; as a rule, active = well fitted curve in either direction with a large enough effect; inconclusive = small, poorly fitted or top-dose-only effect; inactive = no such curve, though single readings can be large or run the other way.
molecular target: Lysosomal alpha-glucosidase (Homo sapiens) (UniProt P10253); assay: Confirmation of Inhibitors and Activators of Human alpha-Glucosidase From Spleen Homogenate; settings: alpha-glucosidase enzyme activity; series mostly up to 60.5 µM;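 as to potency: fluorescence of 4-methylumbelliferone released from a fluorogenic glucopyranoside substrate at pH 5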
Summary of the method: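 Compounds titrated against spleen-homogenate alpha-glucosidase, pH 5.0, 1 mM 4-MU-glucoside substrate, 37 C for 40 min. Fluorescence after pH 10 stop, normalised to no-enzyme and enzyme controls; Hill-equation AC50.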
Potency is read from the fitted curve at half-maximal effect.

| SMILES | Potency |
| --- | --- |
| Cc1ccc(S(=O)(=O)N2CCN(C(=O)C3COc4ccccc4O3)CC2)cc1C (configuration not stated) | inactive |
| COc1cc(/C=C/c2ccc3ccccc3n2)cc(OC)c1O | inactive |
| CCN(CC)S(=O)(=O)c1ccc2c(c1)C(=NNc1ccccc1)c1cc(S(=O)(=O)N(CC)CC)ccc1-2 | inactive |
| O=c1oc2ccc(Br)cc2cc1-c1nc2c(s1)CCc1ccccc1-2 | inactive |
| CCCN1CNc2c(c(=O)[nH]c(=S)n2CCc2ccccc2Cl)C1 | 15.8 µM (active) |
| Cc1ccc(-c2cc(C(=O)N/N=C/c3c(C)nn(-c4ccccc4)c3C)n[nH]2)s1 | inactive |
| Cc1cccc2cc3c(NC(=O)c4ccccn4)nn(C)c3nc12 | inactive |
| N#Cc1c(-c2ccccc2)nc(SCc2nc(N)nc(N3CCCCC3)n2)[nH]c1=O | inactive |
| CCCN1CNc2c(c(=O)[nH]c(=S)n2CCc2ccc(OC)cc2OC)C1 | 15.8 µM (active) |
| Cc1csc(-c2cc3ccccc3oc2=O)n1 | 31.6 µM (active) |
| CCCN1CNc2c(c(=O)[nH]c(=S)n2CCc2cc(Cl)ccc2Cl)C1 | 14.1 µM (active) |
| Nc1ccccc1N=Cc1ccc(-c2cccc(Cl)c2)o1 | inactive |
| Cc1ccc2nc(-c3ccccc3N)[nH]c2c1 | inactive |
| CC(=O)c1ccc(N2CCN(S(=O)(=O)c3ccc4c(c3)C(=O)OC4)CC2)cc1 | inactive |
| CCCN1CNc2c(c(=O)[nH]c(=S)n2CCC(C)C)C1 | inactive |
| COC(=O)c1ccccc1S(=O)(=O)N1CCOCC1 | inactive |
| O=S(=O)(c1ccc(-c2ccccc2)cc1)N1CCOCC1 | inactive |

From PubChem BioAssay AID2113 (National Center for Advancing Translational Sciences (NCATS), 2009)
